{
  "source": "PubChem BioAssay (NCI)",
  "note": "This is part of a sample that, as a whole, favours compounds with a hit. Of some 83,000 tested, about 20% had one in any assay.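 The test compound was applied at a single concentration to cells in 96-well plates for 48 hours, and percent growth was recorded.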 A number with no mark means an inactive call. Active and inactive are the calls of the source. How the source made its calls: active means growth percent below 10; inactive means the rest.",
  "data": [
    {"test_system": "CCRF-CEM leukemia", "experiment": "NCI-60 one-dose screen, 48 h (100 = growth as untreated, 0 = no growth, -100 = all killed)", "details": "10 µM", "values": [
      {"molecule": "CCN(CC)CCNc1ccc(CO)c2oc3cc(Cl)ccc3c(=O)c12", "growth": "66.6%"},
      {"molecule": "O=C(O)C(SC(C(=O)O)c1ccccc1)c1ccccc1", "note": "(stereo not drawn)", "growth": "97.8%"},
      {"molecule": "COc1ccc(-c2nc3ccccn3c2-c2nnc(-c3cc(OC)c(OC)c(OC)c3)o2)cc1", "growth": "88.4%"},
      {"molecule": "N#Cc1c(C#N)c(SSc2c(C#N)c(C#N)c(N)n2-c2ccccc2)n(-c2ccccc2)c1N", "growth": "126%"},
      {"molecule": "Cc1ccc(-c2nc(/C=C3/C(=O)N(C)c4ccc(F)cc43)c3ccccn23)cc1", "growth": "111%"},
      {"molecule": "CCN(CC)CCSCCCNc1c2ccc(Cl)cc2nc2ccc(OC)cc12", "growth": "-20.4% (active)"},
      {"molecule": "CN1CC[C@@H](c2c(O)cc(O)c3c(=O)cc(-c4ccccc4Cl)oc23)[C@@H](O)C1", "growth": "-9.53% (active)"},
      {"molecule": "NC1=NC(=O)C(c2ccccc2)(c2ccccc2)S1", "growth": "97.1%"},
      {"molecule": "CCc1ccc2c(c1)N(CCO)C1=C(C(=O)OC1)C2c1ccccc1", "note": "(stereo not drawn)", "growth": "91.9%"},
      {"molecule": "Cc1cccc2c(NCCN(C)C)c3cccc(C(=O)NCCN(C)C)c3nc12", "growth": "3.77% (active)"},
      {"molecule": "CCCN(CCC)CCC(O)c1cc2c(c3ccccc13)CCCC2", "note": "(stereo not drawn)", "growth": "93.8%"},
      {"molecule": "COc1ccc2c(c1)/C(=C\\c1c[nH]c3ccc(OC)cc13)C(=O)N2", "growth": "28.6%"},
      {"molecule": "Nc1ccn(C2CC(O)C(CO)O2)c(=O)n1", "note": "(stereo not drawn)", "growth": "116%"},
      {"molecule": "COc1cccc(C2C3=C(COC3=O)N(CCO)c3cc(OC)ccc32)c1", "note": "(stereo not drawn)", "growth": "15%"},
      {"molecule": "C=C(C(=O)c1ccccc1)C(NC(C)(C)C)c1ccccc1", "note": "(stereo not drawn)", "growth": "5.75% (active)"},
      {"molecule": "CCCC1(CC(=O)O)OCCc2c1[nH]c1ccccc21", "note": "(stereo not drawn)", "growth": "94.1%"},
      {"molecule": "CN(C)C(=S)N/N=C\\C=N/NC(=S)N(C)C", "growth": "22.6%"},
      {"molecule": "C=C(NC(=O)C(=C)NC(=O)c1csc(C2=NC3c4csc(n4)C4NC(=O)c5csc(n5)C(C(C)(O)C(C)O)NC(=O)C5CSC(=N5)/C(=C/C)NC(=O)C(C(C)O)NC(=O)c5csc(n5)C3(CC2)NC(=O)C(C)NC(=O)C(=C)NC(=O)C(=C)NC(=O)C(C(C)C)NC2C=Cc3c(C(C)O)cc(nc3C2O)C(=O)OC4C)n1)C(N)=O", "note": "(stereo not drawn)", "growth": "-31.7% (active)"},
      {"molecule": "COc1ccc2nc3ccccc3c(NCCNCC(C)O)c2c1", "note": "(stereo not drawn)", "growth": "5.94% (active)"},
      {"molecule": "CN(C)CCN1C(=O)c2cccc3cc(N)cc(c23)C1=O", "growth": "13.6%"},
      {"molecule": "COc1ccc(N2C(=O)C3c4[nH]c5ccc(OCc6ccccc6)cc5c4C4CCC(C(C)C)CC4C3C2=O)cc1", "note": "(stereo not drawn)", "growth": "71.9%"},
      {"molecule": "CC(C)C[C@H](NC(=O)[C@H](Cc1cccc2ccccc12)NS(=O)(=O)c1cccc2cccnc12)B(O)O", "growth": "-18.8% (active)"},
      {"molecule": "O=C(CC(C(=O)c1ccccc1)N1CCOCC1)c1ccccc1", "note": "(stereo not drawn)", "growth": "9.08% (active)"},
      {"molecule": "NC(=O)SCC(=O)Nc1ccc(S(N)(=O)=O)cc1", "growth": "106%"},
      {"molecule": "CCCCN(CCCC)CCCCCCCCC(O)c1cc2ccccc2c2ccccc12", "note": "(stereo not drawn)", "growth": "37.4%"},
      {"molecule": "O=C(CCCCCCC(=O)Nc1cccnc1)NO", "growth": "2% (active)"},
      {"molecule": "COc1ccc2nc3cc(Cl)ccc3c(NCCNCC(C)O)c2c1", "note": "(stereo not drawn)", "growth": "19.3%"},
      {"molecule": "Clc1cccc(-c2nc(-c3cccs3)no2)c1", "growth": "78.3%"},
      {"molecule": "CCCCCCCCCCCCCCCCCCOCC(COCCOCC[N+]1(CCCCCC(=O)[O-])CCCC1)Oc1ncccn1", "note": "(stereo not drawn)", "growth": "32.3%"},
      {"molecule": "CC/C(=N\\N=C(/CC)c1ccc(Br)cc1)c1ccc(Br)cc1", "growth": "105%"},
      {"molecule": "O=C1OCC2=C1C(c1ccc(Cl)c(Cl)c1)c1cc3c(cc1N2CCO)OCCO3", "note": "(stereo not drawn)", "growth": "7.16% (active)"},
      {"molecule": "COc1cc2nc(Nc3cccc(NC(C)=O)c3)nc(N)c2cc1OC", "growth": "-71.1% (active)"},
      {"molecule": "Cc1nc2ccc(CN(C)c3ccc(C(=O)N[C@@H](CCC(=O)O)C(=O)O)s3)cc2c(=O)[nH]1", "growth": "33.1%"},
      {"molecule": "CCCCCCCCN(CCCCCCCC)CCCCCCCCCN1CCCc2cc(OC)ccc21", "growth": "85.8%"},
      {"molecule": "Nc1ncnc2[nH]c(=O)[nH]c12", "growth": "125%"},
      {"molecule": "COc1ccc2c(c1)sc1nc(-c3ccccc3)c(-c3cccnc3)n12", "growth": "93.1%"},
      {"molecule": "C=C(Cl)[C@@](Cl)(CBr)CC[C@@H](Br)C(C)(C)Cl", "growth": "94.3%"},
      {"molecule": "C[N+](C)(C)c1ncnc2nc[nH]c12", "growth": "102%"},
      {"molecule": "COC(=O)[C@@H]1[C@H](O)[C@H](C)[C@H](O)[C@@](C)(O)/C=C\\C=C(C)C(=O)Nc2c(C)c(OC(C)=O)c3c(c2O)C(=O)C(C)=C2OCOC(=C23)C(C)=C[C@@](C)(O)[C@H](O)[C@@H](C)[C@H]1OC(C)=O", "growth": "111%"}
    ]},
    {"test_system": "MOLT-4 leukemia", "experiment": "NCI-60 one-dose screen, 48 h (100 = growth as untreated, 0 = no growth, -100 = all killed)", "details": "10 µM", "values": [
      {"molecule": "CCN(CC)CCNc1ccc(CO)c2oc3cc(Cl)ccc3c(=O)c12", "growth": "62.3%"},
      {"molecule": "O=C(O)C(SC(C(=O)O)c1ccccc1)c1ccccc1", "note": "(stereo not drawn)", "growth": "103%"},
      {"molecule": "COc1ccc(-c2nc3ccccn3c2-c2nnc(-c3cc(OC)c(OC)c(OC)c3)o2)cc1", "growth": "92.1%"},
      {"molecule": "N#Cc1c(C#N)c(SSc2c(C#N)c(C#N)c(N)n2-c2ccccc2)n(-c2ccccc2)c1N", "growth": "106%"},
      {"molecule": "Cc1ccc(-c2nc(/C=C3/C(=O)N(C)c4ccc(F)cc43)c3ccccn23)cc1", "growth": "100%"},
      {"molecule": "CCN(CC)CCSCCCNc1c2ccc(Cl)cc2nc2ccc(OC)cc12", "growth": "-19.9% (active)"},
      {"molecule": "CN1CC[C@@H](c2c(O)cc(O)c3c(=O)cc(-c4ccccc4Cl)oc23)[C@@H](O)C1", "growth": "-6.09% (active)"},
      {"molecule": "NC1=NC(=O)C(c2ccccc2)(c2ccccc2)S1", "growth": "97.5%"},
      {"molecule": "CCc1ccc2c(c1)N(CCO)C1=C(C(=O)OC1)C2c1ccccc1", "note": "(stereo not drawn)", "growth": "83%"},
      {"molecule": "Cc1cccc2c(NCCN(C)C)c3cccc(C(=O)NCCN(C)C)c3nc12", "growth": "1.96% (active)"},
      {"molecule": "CCCN(CCC)CCC(O)c1cc2c(c3ccccc13)CCCC2", "note": "(stereo not drawn)", "growth": "92.9%"},
      {"molecule": "COc1ccc2c(c1)/C(=C\\c1c[nH]c3ccc(OC)cc13)C(=O)N2", "growth": "11.7%"},
      {"molecule": "Nc1ccn(C2CC(O)C(CO)O2)c(=O)n1", "note": "(stereo not drawn)", "growth": "104%"},
      {"molecule": "COc1cccc(C2C3=C(COC3=O)N(CCO)c3cc(OC)ccc32)c1", "note": "(stereo not drawn)", "growth": "19%"},
      {"molecule": "C=C(C(=O)c1ccccc1)C(NC(C)(C)C)c1ccccc1", "note": "(stereo not drawn)", "growth": "4.36% (active)"},
      {"molecule": "CCCC1(CC(=O)O)OCCc2c1[nH]c1ccccc21", "note": "(stereo not drawn)", "growth": "87.3%"},
      {"molecule": "CN(C)C(=S)N/N=C\\C=N/NC(=S)N(C)C", "growth": "10%"},
      {"molecule": "C=C(NC(=O)C(=C)NC(=O)c1csc(C2=NC3c4csc(n4)C4NC(=O)c5csc(n5)C(C(C)(O)C(C)O)NC(=O)C5CSC(=N5)/C(=C/C)NC(=O)C(C(C)O)NC(=O)c5csc(n5)C3(CC2)NC(=O)C(C)NC(=O)C(=C)NC(=O)C(=C)NC(=O)C(C(C)C)NC2C=Cc3c(C(C)O)cc(nc3C2O)C(=O)OC4C)n1)C(N)=O", "note": "(stereo not drawn)", "growth": "-15% (active)"},
      {"molecule": "COc1ccc2nc3ccccc3c(NCCNCC(C)O)c2c1", "note": "(stereo not drawn)", "growth": "6.77% (active)"},
      {"molecule": "CN(C)CCN1C(=O)c2cccc3cc(N)cc(c23)C1=O", "growth": "-2.12% (active)"},
      {"molecule": "COc1ccc(N2C(=O)C3c4[nH]c5ccc(OCc6ccccc6)cc5c4C4CCC(C(C)C)CC4C3C2=O)cc1", "note": "(stereo not drawn)", "growth": "30.8%"},
      {"molecule": "CC(C)C[C@H](NC(=O)[C@H](Cc1cccc2ccccc12)NS(=O)(=O)c1cccc2cccnc12)B(O)O", "growth": "1.17% (active)"},
      {"molecule": "O=C(CC(C(=O)c1ccccc1)N1CCOCC1)c1ccccc1", "note": "(stereo not drawn)", "growth": "45.7%"},
      {"molecule": "NC(=O)SCC(=O)Nc1ccc(S(N)(=O)=O)cc1", "growth": "113%"},
      {"molecule": "CCCCN(CCCC)CCCCCCCCC(O)c1cc2ccccc2c2ccccc12", "note": "(stereo not drawn)", "growth": "39%"},
      {"molecule": "O=C(CCCCCCC(=O)Nc1cccnc1)NO", "growth": "16.9%"},
      {"molecule": "COc1ccc2nc3cc(Cl)ccc3c(NCCNCC(C)O)c2c1", "note": "(stereo not drawn)", "growth": "11.7%"},
      {"molecule": "Clc1cccc(-c2nc(-c3cccs3)no2)c1", "growth": "86.3%"},
      {"molecule": "CCCCCCCCCCCCCCCCCCOCC(COCCOCC[N+]1(CCCCCC(=O)[O-])CCCC1)Oc1ncccn1", "note": "(stereo not drawn)", "growth": "32.5%"},
      {"molecule": "CC/C(=N\\N=C(/CC)c1ccc(Br)cc1)c1ccc(Br)cc1", "growth": "105%"},
      {"molecule": "O=C1OCC2=C1C(c1ccc(Cl)c(Cl)c1)c1cc3c(cc1N2CCO)OCCO3", "note": "(stereo not drawn)", "growth": "19.9%"},
      {"molecule": "COc1cc2nc(Nc3cccc(NC(C)=O)c3)nc(N)c2cc1OC", "growth": "-89.5% (active)"},
      {"molecule": "Cc1nc2ccc(CN(C)c3ccc(C(=O)N[C@@H](CCC(=O)O)C(=O)O)s3)cc2c(=O)[nH]1", "growth": "26.2%"},
      {"molecule": "CCCCCCCCN(CCCCCCCC)CCCCCCCCCN1CCCc2cc(OC)ccc21", "growth": "85.8%"},
      {"molecule": "Nc1ncnc2[nH]c(=O)[nH]c12", "growth": "138%"},
      {"molecule": "COc1ccc2c(c1)sc1nc(-c3ccccc3)c(-c3cccnc3)n12", "growth": "86.6%"},
      {"molecule": "C=C(Cl)[C@@](Cl)(CBr)CC[C@@H](Br)C(C)(C)Cl", "growth": "81.1%"},
      {"molecule": "C[N+](C)(C)c1ncnc2nc[nH]c12", "growth": "98.6%"},
      {"molecule": "COC(=O)[C@@H]1[C@H](O)[C@H](C)[C@H](O)[C@@](C)(O)/C=C\\C=C(C)C(=O)Nc2c(C)c(OC(C)=O)c3c(c2O)C(=O)C(C)=C2OCOC(=C23)C(C)=C[C@@](C)(O)[C@H](O)[C@@H](C)[C@H]1OC(C)=O", "growth": "95.6%"}
    ]}
  ]
}
